# Measurements taken from the supplement of paper PMC13380429.
# A number with no mark means an inactive call.
# System: Vero E6 infected with SARS-CoV-2
# Assay: inhibition of SARS-CoV-2 cytopathic effect; higher = more antiviral protection, active = above 15
# Details: 48 h
SMILES,inhibition of SARS-CoV-2 cytopathic effect (1 nM),inhibition of SARS-CoV-2 cytopathic effect (8.33 nM),inhibition of SARS-CoV-2 cytopathic effect (100 nM),inhibition of SARS-CoV-2 cytopathic effect (833.33 nM),inhibition of SARS-CoV-2 cytopathic effect (10000 nM)
CC1(C)C(/C=C/C=C/C=C/C=C2\N(CCCCS(=O)(=O)O)c3ccc4ccccc4c3C2(C)C)=[N+](CCCCS(=O)(=O)[O-])c2ccc3ccccc3c21 [indocyanine-green],-0.13%,1.53%,0.85%,1.22%,0.23%
Cc1ccc(C(=O)Cn2c3c(sc2=N)CCCC3)cc1 [pifithrin-alpha],-1.05%,-0.83%,-1.23%,-1.09%,-2.47%
C[C@@H](c1ccc2nccn2c1)n1nnc2ncc(-c3cnn(C)c3)nc21 [savolitinib],0.39%,-0.4%,-0.3%,0.87%,1.9%
[Cl][Ti][Cl].c1cc[cH-]c1.c1cc[cH-]c1 [titanocene-dichloride],3.56%,-0.14%,1.81%,-1.85%,0.26%
CCNC(=O)/C=C/c1cccc(Br)c1 [cinromide],0.47%,1.25%,0.09%,2.1%,1.33%
COc1ccc(N2CCOCC2)c2sc(NC(=O)N3CCC(C)(O)CC3)nc12 [tozadenant],1.95%,8.03%,-0.04%,-0.08%,-2.66%
Nc1nc(N)nc(NC2CC2)n1 [cyromazine],-2.63%,-0.52%,2.15%,2.37%,0.6%
CN1C(=O)N(c2ccc(C#N)c(C(F)(F)F)c2)C(=O)[C@]1(CO)c1ccccc1 [GLPG0492-R-enantiomer],2.05%,2.68%,0.3%,1.61%,2.02%
Oc1cc(Cl)ccc1Oc1ccc(Cl)cc1Cl [triclosan],-1.92%,-0.14%,1.39%,-0.77%,7.81%
OCC(CO)N[C@H]1C[C@](O)(CO)[C@@H](O)[C@H](O)[C@H]1O [voglibose],0.63%,-8.33%,1.72%,2.63%,2.03%
CCCCCCCN(CC)CCC[C@@H](O)c1ccc(NS(C)(=O)=O)cc1 (racemic) [ibutilide],-3.47%,-2.14%,-2.19%,0.97%,-2.22%
COc1cc(CNC(=O)CCCC/C=C/C(C)C)ccc1O [capsaicin],0.65%,0.89%,1.27%,-1.15%,2.73%
CN1CCN(C(c2ccccc2)c2ccc(Cl)cc2)CC1 (stereo not given) [chlorcyclizine],-1.24%,1.4%,-0.05%,-3.64%,-10.6%
CCn1nc(C2CCN(C(=O)CCO)CC2)nc1-c1cnc(N)c(-c2nnc(C(C)(C)C)o2)n1,-2.84%,1.6%,1.87%,-2.41%,-1.94%
O=C1Nc2cc(Cl)c(Cl)cc2N2CCNC[C@H]12,-0.02%,-0.54%,1.72%,0.92%,1.67%
CCS(=O)(=O)N1CCC([C@@H](C)n2c(C)c(C(=O)NCc3c(OC)cc(C)[nH]c3=O)c3ccccc32)CC1,0.38%,2.34%,0.88%,0.2%,-1.12%
CCCCN1CCCC1CNC(=O)c1cc(C#N)c2ccccc2c1OC (stereo not given) [nafadotride],-1.44%,-0.63%,-0.23%,0.59%,0.87%
O=NN(CCCl)C(=O)NC1CCCCC1 [lomustine],-1.8%,1.26%,1.76%,2.26%,-0.14%
CC(=O)O[C@@H]1C[C@H]2C(C)(C)C(=O)C=C[C@]2(C)[C@H]2CC[C@@]3(C)[C@H](c4ccoc4)OC(=O)[C@H]4O[C@]43[C@@]21C [gedunin],-1.35%,-1.68%,-1.07%,6.09%,19% (active)
C=CCN1C[C@H](C)N([C@H](c2ccc(C(=O)N(CC)CC)cc2)c2cccc(O)c2)C[C@H]1C,0.51%,2.94%,-0.07%,-0.38%,-1.22%

SMILES,inhibition of SARS-CoV-2 cytopathic effect (1 nM),inhibition of SARS-CoV-2 cytopathic effect (8.33 nM),inhibition of SARS-CoV-2 cytopathic effect (100 nM),inhibition of SARS-CoV-2 cytopathic effect (833.33 nM),inhibition of SARS-CoV-2 cytopathic effect (10000 nM)
CCOc1ccc(S(=O)(=O)O)c2cccnc12 [actinoquinol],0.25%,0.94%,0.78%,1.14%,-3.36%
Nc1nc(OCc2cc(Br)cs2)c2[nH]cnc2n1 [lomeguatrib],-1%,0%,0.04%,-0.89%,0.11%
Cc1nnc(-c2ccc3occ(-c4ccc([S+](C)[O-])cc4)c3c2)o1 (stereo not given),0.61%,0.11%,-1.48%,1.56%,8.77%
CC(C(=O)O)c1cccc(Oc2ccccc2)c1 (stereo not given) [fenoprofen],-0.67%,-2.89%,0.97%,-1.9%,-3.01%
CS(=O)(=O)N(Cc1ccco1)C[C@@H](O)Cn1c2ccccc2c2ccccc21,3.16%,2.61%,-0.72%,0.77%,9.76%
CC[C@H](C)C(=O)O[C@H]1C[C@@H](C)C=C2C=C[C@H](C)[C@H](CC[C@@H]3C[C@@H](O)CC(=O)O3)[C@H]21 [lovastatin],-0.49%,4.16%,1.14%,1.16%,0.82%
CCCC[P+](CCCC)(CCCC)Cc1ccc(NC(=O)[C@H](Cc2ccc3ccccc3c2)N/C(=N/C2CCCCC2)NC2CCCCC2)cc1,-1.29%,-0.27%,-4.22%,-4.62%,-2.72%
Cc1csc(-c2nnc(Nc3ccc(Oc4ncccc4-c4ccnc(N)n4)cc3)c3ccccc23)c1,-1.03%,-3.23%,-5.41%,-4.07%,-4.59%
CC(Cc1ccccc1)NCCC(c1ccccc1)c1ccccc1 (stereo not given) [prenylamine],1.32%,-1.92%,-0.65%,-1.29%,23.1% (active)
Oc1ccc([C@H]2COc3cc(O)ccc3C2)cc1 [equol],-2.73%,-1.03%,-2.88%,3.83%,0.31%
O=C(NCCCN1CCC2(CC1)OCc1ccccc12)[C@H]1CCCN1Cc1ccccc1,-4.44%,-4.12%,-5.12%,-1.81%,0.56%
N[C@@H](Cn1oc(=O)[nH]c1=O)C(=O)O [L-quisqualic-acid],-3.6%,3.03%,2.21%,-1.93%,0.17%
COc1c(O[C@@H]2O[C@H](CO)[C@@H](O)[C@H](O)[C@H]2O)cc2c(c1OC)-c1ccc(SC)c(=O)cc1[C@@H](NC(C)=O)CC2 [thiocolchicoside],0.08%,2.05%,-0.7%,-5.51%,-3.66%
NCC1(CC(=O)O)CCCCC1 [gabapentin],-2.49%,2.99%,-2.14%,0.15%,2.27%
CCNC(=O)Nc1ccc(-c2nc3c(c(N4CCOC[C@@H]4C)n2)CCN(C2COC2)C3)cc1,0.65%,-0.06%,-0.8%,0.29%,-0.84%
Cc1ccc(NC(=O)Nc2cc(C(F)(F)F)ccc2F)cc1Nc1ccc2c(c1)NC(=O)/C2=C\c1ccc[nH]1,5.12%,5.28%,5.34%,7.91%,4.87%
C=C1CC[C@@]2(O)[C@H]3Cc4ccc(O)c5c4[C@@]2(CCN3CC2CC2)[C@H]1O5 [nalmefene],1.67%,1.64%,2.15%,-1.46%,-3.45%
COc1ccc([C@]2(C#N)CC[C@@H](C(=O)O)CC2)cc1OC1CCCC1 [cilomilast],-1.82%,-3.26%,-2.36%,-1.23%,-0.83%
C#C[C@]1(O)CC[C@H]2[C@@H]3CCC4=CC(=O)CC[C@]4(C)[C@H]3CC[C@@]21C [ethisterone],2.99%,3.61%,2.08%,-0.95%,2.77%
